Measured values reported in PubChem BioAssay (Tox21).
Results filed as inconclusive are left out. A number with no mark means an inactive call. Calls come from the whole dose curve; as a rule, active = well fitted cell-killing curve with a large enough effect in the repeat runs; inconclusive = weak or mixed curves, or effect the other way; inactive = flat fitted curve, though single readings scatter.

Experiment: Human pregnane X receptor (PXR) small molecule agonists, qHTS cell viability counter screen (AID 1346977); note: nearly all actives have a fitted effect of over 50% in size
Conditions: PXR-Luc HepG2 viability, CellTiter-Fluor, 24 h; series mostly up to 92.4 µM; activity change, negative = cytotoxicity: at the top concentration
Source text: U.S. Tox21 Program National Center for Advancing Translational Sciences [NCATS] NIH Chemical Genomics Center [NCGC] U.S. Environmental Protection Agency [EPA] National Institutes of Environmental Health Sciences [NIEHS] National Toxicology Program [NTP] U.S. Food and Drug Administration [FDA] Tox21 Assay Overview: The human pregnane X receptor (hPXR) regulates the expression of several drug metabolizing enzymes and induction of these proteins is a major mechanism for developing drug resistance in cancer. One such key enzyme catalyzing the drug metabolism is cytochrome P450 3A4 (CYP3A4). Changes in CYP3A4 expression affect drug metabolism, thereby reducing the therapeutic efficacy and altering toxicological response to a drug and which finally causes adverse drug interaction. To screen Tox21 libraries for compounds that activate hPXR-mediated CYP3A4 gene expression, PXR-Luc HepG2 cells were used. Also cytotoxicity of the compounds was tested in parallel by measuring the cell viability using CellTiter-Fluor assay system in the same wells.
Tox21 Assay Protocol Summary: PXR-Luc HepG2 cells were dispensed at 2,000 per well in 5uL of assay medium containing 5% charcoal-stripped FBS into white solid bottom 1536-well plates (Corning Life Sciences, Corning, NY) using a Multidrop Combi (Thermo Scientific, Waltham, MA) dispenser. The assay plates were incubated at 37 C and 5% CO2 for 5hr, and then 23nL of compounds dissolved in DMSO and positive control were transferred using a Pintool station (Wako, San Diego, CA). The assay plates were incubated at 37C and 5% CO2 for 24hr. For cytotoxicity read, after 23hr incubation at 37C, 1uL CellTiter-Fluor reagent (Promega Corporation, Madison, WI) was added to each well of the assay plates using Flying Reagent Dispenser (FRD, Aurora Discovery, San Diego, CA). After 1hr incubation at 37C and 5% CO2, the fluorescence signal was quantified using a ViewLux plate reader (PerkinElmer, Shelton, CT).
% is set by controls: 0 for no effect and ±100 for the full control effect.

Row | Compound | activity change, negative = cytotoxicity
1 | C=CCCCCCCCCOC(C)=O | 1.71%
2 | O=C(O)P(=O)(O)O | -1.31% [at 42.5 µM]
3 | CCCCC(CC)COC(=O)CC#N (stereo not given) | 0.0707%
4 | O=C(O)Cc1ccccc1Oc1ccc(Cl)cc1Cl | 3.58% [at 42.5 µM]
5 | Clc1ccc2c(c1)Nc1ccccc1S2 | 4.01% [at 42.5 µM]
6 | C[C@@H]1CCC[C@H](C)N1CCCC(O)(c1ccccc1)c1ccccn1 (stereo not given in full) | -16.9% [at 42.5 µM]
7 | Nc1cc(S(=O)(=O)O)ccc1O | 4.25%
8 | CCCCCCCCC1CO1 (stereo not given) | 0.0606%
9 | CCCCCCCCS(=O)(=O)O | 8.05%
10 | CC(O)CCCCn1c(=O)c2c(ncn2C)n(C)c1=O (stereo not given) | -0.786% [at 42.5 µM]
11 | O=CN1CCCCC1 | 1.73%
12 | CCCCCCCCCCCCCCCC(=O)OC | 0.375% [at 19 µM]
13 | CCOC(=O)[C@H](CCc1ccccc1)N[C@H]1CS[C@H](c2cccs2)CN(CC(=O)O)C1=O | 4.97% [at 42.5 µM]
14 | CCOC(=O)CC(C(C)=O)C(C)=O | 9.32%
15 | O=c1c(O)c(O)c1=O | 1.49%
16 | CC(C)(Sc1cc(C(C)(C)C)c(O)c(C(C)(C)C)c1)Sc1cc(C(C)(C)C)c(O)c(C(C)(C)C)c1 | 20.3% [at 42.5 µM]
17 | CCC(C)SSC(C)CC (stereo not given) | 11.4%
18 | CCCCCCCCCCCC(C)=O | 1.58%
19 | O=C(OOC(=O)c1ccccc1)c1ccccc1 | -8.59% [at 42.5 µM]
20 | CC(C)OCCO | 4.37%

Row | Compound | activity change, negative = cytotoxicity
21 | CC(=O)Nc1ccc(S(=O)(=O)Nc2cc(C)on2)cc1 | 6.05% [at 42.5 µM]
22 | CC(=O)c1ccc(O)c(C(N)=O)c1 | 8.8% [at 42.5 µM]
23 | CC(C)CC(O)Cc1ccccc1 (stereo not given) | 1.67%
24 | CC(=O)OCC(=O)[C@@]1(O)CC[C@H]2[C@@H]3CCC4=CC(=O)C=C[C@]4(C)[C@H]3[C@@H](O)C[C@@]21C | -0.0838% [at 42.5 µM]
25 | CC(C)(C)C(=O)CCc1ccc(Cl)cc1 | 6.97%
26 | CC(C)(C)C(=O)NCCCC(=O)O | 14.4% [at 42.5 µM]
27 | Cc1ccc(N)nc1 | 2.69%
28 | COc1ccccc1N1CCN(CC(O)COc2cc(OC)c(OC)c(OC)c2)CC1 (stereo not given) | 4.97% [at 42.5 µM]
29 | CCCc1ncc(C(=O)O)s1 | 6.53% [at 42.5 µM]
30 | Cc1cc(C)c(C)c(C)c1 | -1.83%
31 | N#Cc1cc(NC(=O)C(=O)O)c(Cl)c(NC(=O)C(=O)O)c1 | 17.5% [at 42.5 µM]
32 | CCCCN=C(N)N=C(N)N | 0.182% [at 42.5 µM]
33 | CC(=O)SC[C@@H](C)C(=O)N1CCC[C@H]1C(=O)N[C@@H](Cc1ccccc1)C(=O)O | 13.6% [at 42.5 µM]
34 | CCN1CCN(C(=O)N[C@@H](C(=O)N[C@@H]2C(=O)N3[C@@H]2SC(C)(C)[C@H]3C(=O)O)c2ccccc2)C(=O)C1=O | 7% [at 42.5 µM]
35 | Cc1cc2c(cc1CC(=O)c1sccc1S(=O)(=O)Nc1onc(C)c1Cl)OCO2 | 3.31% [at 42.5 µM]
36 | CC(=O)OC/C=C(/C)CCC=C(C)C | 6.22%
37 | CC(C)C[P+](C)(CC(C)C)CC(C)C | -1.42%
38 | CCOC(=O)c1ccc(N(C)C)cc1 | -0.577%
39 | O=C[C@@H](O)[C@H](O)[C@H](O)CO | -1.57%
40 | CC(C)(C)c1ccc(C(=O)CCCCl)cc1 | 12% [at 42.5 µM]
